Source: PubChem (several laboratories)
Sampled rows, rich in hits. Any-hit rate of the full collection: about 3.8%.
NTR1 ag: activates human neurotensin receptor 1. P30989. NTR1-U2OS beta-arrestin-GFP spot imaging, agonist mode. activation, % at 20 µM. 0.17% of 330,000 active. AID 493036;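 active = activation at or above 40% of the spot to cytoplasm intensity ratio, with at least 20 cells analyzed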;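 note: 0% = DMSO without peptide and 100% = 100 nM NTR1 peptide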
Target sequence (P30989 whole entry, looked up): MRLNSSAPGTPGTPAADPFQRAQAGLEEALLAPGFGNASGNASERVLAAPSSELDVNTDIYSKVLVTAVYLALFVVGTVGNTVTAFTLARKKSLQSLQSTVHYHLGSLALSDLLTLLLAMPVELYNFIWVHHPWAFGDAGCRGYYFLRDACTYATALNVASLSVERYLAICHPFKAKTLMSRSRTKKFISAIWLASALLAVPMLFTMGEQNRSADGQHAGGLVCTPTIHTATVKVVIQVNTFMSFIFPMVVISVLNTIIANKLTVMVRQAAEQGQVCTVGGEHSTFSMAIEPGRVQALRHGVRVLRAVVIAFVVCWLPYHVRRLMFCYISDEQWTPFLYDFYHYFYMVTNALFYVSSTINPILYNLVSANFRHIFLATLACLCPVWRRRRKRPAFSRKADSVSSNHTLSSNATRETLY
Beta cell apopt: beta cell apoptosis inhibition. protection from apoptosis, % (concentration not given with the values). 0.8% of 300,000 active. INS-1E cytokine-induced death, ATP luminescence, 48 h; percent of positive-control rescue, neutral wells zero;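 active = Every replicate reaches about 75%, or at least half do and their mean reaches it too, limit read from the data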;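 note: 0% = cytokine-treated negative control wells and 100% = positive control rescue; higher means more ATP so stronger rescue from cytokine killing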
697 NFkB inh: inhibitors of the PMA/ionomycin-induced NF-kB reporter in 697 B cells | 697 B-cell NF-kB luciferase reporter, 16 h | inhibition, % at 4 µM | 0.33% of 330,000 active; in the data active = inhibition above about 35%
Bfl-1 A1 inh: inhibitors of the anti-apoptotic protein A1, read as caspase activation. MEF A1-2A-BIM cells, Caspase-Glo 3/7 luminescence, 3 h; percent of clofoctol response, vehicle zero. caspase activation, % (concentration not given with the values). AID 2462. 0.066% of 330,000 active;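 active = over half of replicate activation scores above 10%, or exactly half above 10 with the replicate mean above 10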
Mdm2 MdmX PPI: inhibitors of human Mdm2/MdmX interaction | O15151+Q00987 | SaOS-2 split-luciferase Mdm2/MdmX complementation, luminescence | inhibition, % at 8 µM | 3% of 330,000 active | AID 485346;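 active = inhibition of at least 50% at 8 µM in the primary screen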
Jurkat NFkB inh: lowers PMA/ionomycin-induced NF-kB signal in Jurkat cells. PMA/ionomycin-induced NF-kB luciferase reporter, luminescence. inhibition, % at 4 µM. 0.53% of 330,000 active; in the data active = inhibition above about 50%
Mdm2-MdmX conf: human Mdm2/MdmX binding inhibition, confirmed | inhibition, % at 8 µM | luminescent assay | shares compounds with Mdm2 MdmX PPI | 55% of 10,000 active | AID 489028; in the data active = inhibition above about 40%
FLuc counter: full-length luciferase inhibition in Mdm2/MdmX counter-screen; shares compounds with Mdm2 MdmX PPI; SaOS-2 full-length luciferase counterscreen, luminescence; inhibition, % at 8 µM; 77% of 6,200 active; AID 504607;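 active = mean inhibition at 8 µM reaching about 37%, which flags the compound as non-specific, limit read from the data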;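 note: p53-null SaOS-2 cells with luciferase driven by a doxycycline-inducible promoter; compound on cells about two nights before reading with doxycycline added after day one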
Numbers without * were called inactive; . = no result given.

SMILES | NTR1 ag | Beta cell apopt | 697 NFkB inh | Bfl-1 A1 inh | Mdm2 MdmX PPI | Jurkat NFkB inh | Mdm2-MdmX conf | FLuc counter
CCN(CC)CCCNC(=S)N(CCCO)Cc1cc2cc3c(cc2[nH]c1=O)OCO3 | 1 | 2 | 10 | 1 | 8 | 6 | . | .
CCC1Nc2ncnc(N3CCOCC3)c2N(Cc2ccc(Cl)cc2)C1=O (centres undefined) | 1 | -2 | 9 | 0 | 6 | 7 | . | .
CCOC(=O)c1c(CSCc2ccccc2)oc2ccc(O)c(CN(C)C)c12 | 22 | 13 | -33 | 0 | 54* | -18 | 47* | 65*
CC(=O)c1ccc(-c2ccccc2[C@H]2[C@H]3C=CC[C@@H](C)[C@@H]3C(=O)N2Cc2ccccc2)cc1 | 7 | . | -33 | . | 36 | 11 | . | .
C[C@H](CO)N1C[C@H](C)[C@@H](CN(C)S(=O)(=O)c2cccs2)Oc2ccc(NC(=O)Nc3ccc(C(F)(F)F)cc3)cc2C1=O | 6 | 6 | 14 | 0 | 68* | -3 | -2 | .
Cc1ccc(C)c(NC(=S)NNc2ccc(F)cc2F)c1 | 4 | . | 11 | 1 | 12 | 1 | . | .
CN(CCO)c1ccc(C=NNc2ccc([N+](=O)[O-])cc2S(=O)(=O)Nc2ccccc2C(=O)O)cc1 | -1 | -1 | -3 | -2 | 13 | -18 | . | .
CCCCn1c(=N)n(CC(=O)c2ccc(OC)cc2)c2ccccc21 | 1 | 7 | -5 | -1 | 79* | 36 | 44* | 48*
CC1(C)NC(=O)N(CC(=O)N2CCCC(C(F)(F)F)C2)C1=O (centres undefined) | 0 | . | 17 | 0 | 8 | 9 | . | .
CCCCCCC(=O)N1C/C=C\C(c2ccc(OC)cc2)N(Cc2ccc(F)cc2)C(=O)[C@H]1Cc1ccccc1 (some centres undefined) | 4 | 100* | -13 | 0 | 72* | 10 | 40 | 62*
C[C@@H]1CN([C@@H](C)CO)C(=O)c2cccc(NS(C)(=O)=O)c2O[C@H]1CN(C)CC1CCCCC1 | 0 | 0 | 0 | 0 | 8 | -4 | . | .
C[C@]12c3[nH]c4ccc(Cl)cc4c3CCN1C(=O)[C@@H](CC(=O)NCc1cccc(C(F)(F)F)c1)C[C@@H]2C(=O)N1CCCCC1 | 9 | . | 9 | . | 81* | . | 2 | .
O=C(NCc1cccc(Cl)c1)c1ccc2ccccc2n1 | 1 | -4 | 15 | 0 | 7 | 8 | . | .
C#CCOCCOCCOCCNc1nc(N2CCN(C(=O)CCCCCCCCCCNC(=O)Cn3cc(CCCCCN)nn3)CC2)nc(N2CCN(C(=O)CCCCCCCCCCNC(=O)[C@H](CO)n3cc(CCCCCN)nn3)CC2)n1 | 0 | 7 | -17 | 1 | 27 | -2 | . | .
CN(C)CCCNC(=O)CC1C[C@H](C(=O)N2CCOCC2)[C@@]2(CCC3CCCC3)c3[nH]c4ccccc4c3CCN2C1=O (some centres undefined) | 5 | -4 | -6 | 0 | 36 | -3 | . | .
COCC(C)n1c(SCc2cc(=O)n3cc(C)ccc3n2)nc2ccccc2c1=O (centres undefined) | 0 | 2 | -11 | 0 | 51* | 2 | 10 | .
CCC(=O)NC(C)c1cc(Cl)c2cccnc2c1O (centres undefined) | 9 | -7 | -1 | 1 | 39 | -5 | . | .
N#C/C(=C\c1ccc(Cl)c([N+](=O)[O-])c1)c1ccccn1 | 12 | 4 | 2 | 0 | 87* | 0 | 27 | .
COc1ccc(-c2csc3ncnc(N4CCN(S(=O)(=O)c5ccc(C)cc5)CC4)c23)cc1 | 5 | 24 | 6 | 0 | 40 | 18 | . | .
C/C(=N\NC(=S)Nc1c(C)cccc1C)c1cc2ccccc2o1 | 2 | 10 | -39 | -1 | 17 | 5 | . | .
CCOc1ccc(N(C(=O)/C=C/C(=O)Nc2cc(C)on2)C(C(=O)NC2CCCC2)c2ccccc2C)cc1 (centres undefined) | 4 | . | 1 | 0 | 81* | 13 | 77* | 27
Cc1cccc(NC(=O)C(Cc2ccccc2)c2nn[nH]n2)c1C (centres undefined) | -1 | 0 | 1 | 1 | 8 | -13 | . | .
CC(C)(Sc1ccc(CCN(CCCCC2CCCCC2)C(=O)NC2CCCCC2)cc1)C(=O)O | 7 | -1 | 12 | 0 | 21 | 1 | . | .
Cc1ccc(N(C(=O)Cn2nnc(-c3ccc(C)o3)n2)C(C(=O)NC2CCCC2)c2ccncc2)cc1 (centres undefined) | 2 | 1 | 17 | 0 | 55* | 4 | 21 | .
N=C(N)SCc1nc2ccccc2c(=O)n1-c1ccccc1Cl | -1 | 18 | -22 | 0 | 6 | -13 | . | .
SMILES | NTR1 ag | Beta cell apopt | 697 NFkB inh | Bfl-1 A1 inh | Mdm2 MdmX PPI | Jurkat NFkB inh | Mdm2-MdmX conf | FLuc counter
O=c1c2cccnc2[nH]c(=S)n1CCCN1CCN(c2ccccc2F)CC1 | 0 | 3 | -55 | 0 | 33 | -11 | . | .
CCSc1nnc(NC(=O)/C=C/c2ccc3c(c2)OCO3)s1 | 0 | -3 | 14 | 0 | -1 | -15 | . | .
O=[N+]([O-])c1ccc(S(=O)(=O)CC(CN2CCOCC2)N2CCOCC2)cc1 (centres undefined) | 0 | -14 | 6 | 1 | 28 | 11 | . | .
c1ccc(CCNc2nc(-c3ccccn3)nc3ccccc23)cc1 | 6 | 96* | -38 | 0 | 93* | 7 | 89* | 23
COc1cc(C#Cc2c(-c3cncn3C)n(C)c3ccc(-c4ccc(OC)nc4)cc23)cc(OC)c1 | 0 | 18 | 3 | 1 | 69* | 14 | 36 | 58*
COC(=O)[C@@]1(C)[C@H]2C(=O)N(Cc3ccccc3)C(=O)[C@H]2[C@H]2CN=C(SCc3ccc(C#N)cc3)N21 | 3 | . | -16 | . | 71* | . | 70* | 51*
O=C(Cn1cnc2ccccc2c1=O)Nc1ccc(S(=O)(=O)N2CCOCC2)cc1 | -1 | . | 9 | 0 | 11 | -7 | . | .
COc1ccccc1NC(=O)c1ccccc1NS(=O)(=O)c1cccs1 | 3 | 15 | 4 | -1 | 28 | 8 | . | .
O=C(O)c1ccccc1-c1ccccc1C(=O)Nc1ccc2c(c1)CCC2 | 0 | -2 | 0 | 3 | 1 | -9 | . | .
COc1cc(-c2noc(C)c2C(=O)NCCO)cc(OC)c1OC | -1 | -2 | 7 | 2 | 19 | 2 | . | .
O=C(NC(Nc1nc2ccc([N+](=O)[O-])cc2s1)(C(F)(F)F)C(F)(F)F)c1cccnc1 | 0 | 119* | -18 | -1 | 100* | 13 | 94* | 22
CC1CCCCC1N(C)C1CCN(C(=O)CNC(=O)/C=C/c2cccc(Cl)c2)CC1 (centres undefined) | -1 | -3 | -56 | 0 | 53* | 39 | 52* | 92*
O=S(=O)([N-]c1nc2ccccc2nc1-[n+]1ccc(CCCc2ccccc2)cc1)c1cccs1 | 4 | 0 | 5 | 0 | -20 | -6 | . | .
CCc1ccc(C(C(=O)NC2CCCC2)N(C(=O)/C=C/C(=O)Nc2cc(C)on2)c2ccccc2C)cc1 (centres undefined) | 22 | -4 | 12 | 2 | 77* | 9 | 75* | 59*
NC(=O)c1nsc(C(=O)N(c2ccccc2F)C(C(=O)NCc2ccc(F)cc2)c2ccc(O)cc2)c1N (centres undefined) | 6 | 10 | 35 | 0 | 65* | 38 | 63* | 81*
